Assay outcomes: PubChem BioAssay, National Center for Advancing Translational Sciences (NCATS)
In the library only some 5.7% were active in any assay of this set; here they are far more common.
HT1080 IDH1KD tx: toxicity to HT-1080 IDH1 knockdown cells (counter line) | HT-1080 IDH1 knockdown viability, ATP luminescence, 48 h | AID 686971 | Potency, µM (titrated, usually from 46.1 µM), inactives show top-dose activity, negative = toxicity, hits mostly cytotoxic | 360,000 tested, 2% active;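 also: 0% = DMSO wells and -100% = cell-free medium wells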
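Viability of IDH1-knockdown HT-1080 fibrosarcoma cells was assessed by CellTiter-Glo after 48 h at 37 °C with titrated compound; concentration-effect curves were classified by fit quality and response size.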
KB-3-1 cytotox: KB-3-1 parental cell cytotoxicity | KB-3-1 viability, CellTiter-Glo ATP luminescence, 72 h | Potency, µM (series often up to 46.1 µM), most hits filed as cytotoxic | 400,000 tested, 1.4% active | AID 1347075; also: nearly all actives have a fitted effect of over 60% in size
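Using CellTiter-Glo luminescence, growth of non-resistant KB-3-1 adenocarcinoma cells is assessed 72 h after pin-tool compound addition at 37 °C. Normalized responses across the concentration series yield fitted curves.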
KB-V1 MDR tox: KB-V1 MDR subline cytotoxicity; 400,000 tested, 3.4% active; Potency, µM (titrated, usually from 46.1 µM), actives largely listed as cytotoxic; KB-V1 MDR cells viability, CellTiter-Glo, 72 h; also: nearly all actives have a fitted effect of over 60% in size
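Compound-treated KB-V1 multidrug-resistant cells, 72 h, 37 degrees C; viability by CellTiter-Glo. Fitted qHTS curves give the values.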
HT1080-NT tox: kills 2HG-producing HT-1080-NT fibrosarcoma cells. HT-1080-NT fibrosarcoma viability, CellTiter-Glo ATP luminescence, 48 h. Potency, µM (series often up to 46.1 µM), for the others: at the top dose activity, negative = less viability, usual class: cytotoxic. 360,000 tested, 1.6% active. AID 686970;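 also: NT is the 2HG producing partner of a matched IDH1 knockdown line; 0% = DMSO-treated cells and -100% = media-only wells without cells; nearly all actives have a fitted effect of over 55% in size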
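HT-1080-NT fibrosarcoma cells (2HG-overproducing), 750 cells/well in RPMI with 5% FBS, dosed after 2 h and incubated 48 h at 37C. CellTiter-Glo luminescence normalized to DMSO and no-cell wells; concentration-response curves fitted and classed.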
Numbers without * were called inactive; i = inactive; u = inconclusive; x = no result shown; ! = not active in a repeat; [ ] = remark or other dose. Calls follow the shape of the dose curve; as a rule, active = well fitted curve in the direction sought with a large enough effect; inconclusive = small, poorly fitted or top-dose-only effect, or another doubt; inactive = no such curve, though single readings can be large; an effect the other way counts as inactive or inconclusive. Unless noted, % is scaled to controls: 0 for no effect and ±100 for the full control effect; potency is read from the fitted curve at half-maximal effect.

SMILES | HT1080 IDH1KD tx | KB-3-1 cytotox | KB-V1 MDR tox | HT1080-NT tox
CC(C)Nc1ccc(Nc2ccnc3cc4ccccc4cc23)cc1 | 5.2µM* | 16µM* | u | u
O=C1c2ccccc2NC(c2ccccc2O)N1Cc1ccco1 (configuration not stated) | x | i | i | x
Cc1ccccc1NS(=O)(=O)c1ccc(N2CCCC2=O)cc1 | 9.2µM* | 5.2µM* | 2.6µM* | 12µM*
Cc1cccc(NC(=O)CS(=O)(=O)c2nc(-c3ccccc3)cn2-c2cccc(Cl)c2)c1C | x | i | i | x
COc1ccc(C2c3c(oc4ccc(F)cc4c3=O)C(=O)N2Cc2ccc3c(c2)OCO3)cc1 (configuration not stated) | x | i | i | x
COc1ccc(NC(=O)CSc2nc(-c3ccc(OC)cc3)[nH]c2-c2ccc(OC)cc2)cc1 | x | i | i | x
CN(C)c1nc(SCCOC(=O)c2ccccc2)nc(N(C)C)n1 | 7% | i | u | 3%
C=CCn1c(SCc2c(C)noc2C)nc2sc(C)c(C)c2c1=O | 11µM* | i | i | 16µM*
CCOc1ccc(-n2c(SCc3nc(-c4ccc(C)cc4)no3)nnc2-c2ccncc2)cc1 | 10µM* | i | u | u
CCOc1ccc(N(Cc2cc3cc(OC)ccc3[nH]c2=O)S(C)(=O)=O)cc1 | u | i | 15µM* | -5%
Cc1ccc(NS(=O)(=O)c2ccc3c(c2)CCC(=O)N3)cc1F | x | i | u | x
Cc1ccc(/C=N/Nc2cc(C)nc(NCc3ccccc3)n2)cc1 | u | i | i | u
CCC(C)(C)n1nnnc1CN(Cc1ccc(Cl)cc1)Cc1ccco1 | -2% | 21µM* | 23µM* | -4%
CCOc1cc(S(=O)(=O)Nc2ccccc2CC)ccc1Cl | u | i | i | -25%
Cc1c(C(=O)NCc2ccccn2)oc2ccccc12 | -9% | i | i | 9%[9.24 µM]
COc1ccccc1NC(=O)Cn1c(SCC(=O)NCc2ccccc2)nc2ccccc21 | x | i | i | x
CC(=O)N1CCN(c2ccc(NC(=O)c3ccccc3)cc2)CC1 | 17% | i | i | 3%
CN(C)CCCNc1nc2cc(-c3cccc(C(F)(F)F)c3)sc2c(=O)n1C | u | i | i | u
NC(=O)C1CCN(C2=C(Cl)C(=O)c3ccccc3C2=O)CC1 | 21µM* | u | u | u
Cc1nn(Cc2ccc(Cl)cc2Cl)c(C)c1NC(=O)CCl | u | 15µM* | 18µM* | u
CC1CCN(C(=O)COC(=O)c2cc(Cl)c3c(c2)OCO3)CC1 | 3% | i | 21µM* | 3%
Cc1ccc(NS(=O)(=O)c2ccc3c(c2)CCC(=O)N3)cc1Cl | x | i | i | x
COc1ccc(C(=O)/C=C/C(=O)N(CC(=O)NC2CCCCC2)Cc2ccccc2OC)c(O)c1 | u | u | 15µM* | u
Cc1ccc(-n2cccc2/C=C2/C(=N)N3C(=NC2=O)SN=C3S(C)(=O)=O)cc1 | 8% | i | i | -5%
Clc1cc(Br)ccc1OCCn1ccnc1 | 0% | i | u | 6%
SMILES | HT1080 IDH1KD tx | KB-3-1 cytotox | KB-V1 MDR tox | HT1080-NT tox
O=S(=O)(c1ccc(Oc2ccc(Br)cc2)cc1)N1CCOCC1 | -7%[9.24 µM] | i | 12µM* | -18%
Cc1ccc(S(=O)(=O)N(C)Cc2ccc(C(=O)N/N=C/c3ccc(OC(F)F)cc3)cc2)cc1 | -9% | i | 16µM* | -3%
CCOC(=O)c1c(NC(=O)c2ccccc2Br)sc2c1CCc1ccccc1-2 | 1% | i | 13µM* | 4%
COc1cc2c(cc1NC(=S)Nc1cccc3ccccc13)oc1ccccc12 | -14% | i | i | 0%
CCOC(=O)c1cc(S(=O)(=O)N2CCN(c3cc(C)ccc3C)CC2)[nH]n1 | x | i | i | x
CCOC(=O)N(C)c1c(CC)nc2c(OCc3ccc(C(F)(F)F)cc3)cccn12 | u | i | u | u
CCOC(=O)C1CCN(Cc2ccc(O)c3ncccc23)CC1 | -30% | 23µM* | 16µM* | u
COc1ccccc1C(=O)NCCC(=O)NCCCSc1ccccc1 | -5% | i | 21µM* | 0%
CCOc1ccccc1N1CCN(C(=O)c2ccc(Cl)c(S(=O)(=O)N3CCCCC3)c2)CC1 | -24% | i | 7.3µM* | -21%
O=C(CN1C(=O)COc2ccc(S(=O)(=O)N3CCCCCC3)cc21)N1CCN(c2ccc(F)cc2)CC1 | x | i | i | x
C=Cc1ccc(CSc2nnc(C)n3c2cc2occc23)cc1 | x | i | i | x
COc1ccc(CN2CC[C@H]3C=CC[C@@H](C(=O)NCc4cccnc4)[C@H]3C2=O)cc1OC | x | i | i | x
COc1ccc(CCNC(=O)C(=O)NCC(c2ccco2)S(=O)(=O)c2cccs2)cc1 (configuration not stated) | x | i | i | x
O=C(COc1ccc(/C=N/NC(=O)c2cc3ccccc3o2)cc1Br)Nc1ccccc1 | -2% | 13µM* | u | -25%
CCCCNc1c(-c2ccc(SC3CCCCC3)cc2)nc2cnccn12 | u | i | 37µM*! | u
CCN(CC)S(=O)(=O)c1ccc(N2CCCC2)c(NC(=O)Cc2ccc(OC)cc2)c1 | 14% | i | 23µM* | 0%
C/C(=N\NC(=O)c1ccc(CN(C)S(=O)(=O)c2ccc(C)cc2)cc1)c1ccc(OC(F)F)cc1 | -29% | 10µM* | 2.6µM* | -18%
O=C(/C=C/c1ccccc1)c1ccc(NC2=NCCCS2)cc1 | -16% | u | 21µM* | -11%
COc1ccc2nc3cc(Cl)ccc3c(Nc3ccc(O)c(CN4CCN(C)CC4)c3)c2c1 | 16µM* | u | u | u
CCCCNC(=S)NCc1ccc2[nH]c3c(c2c1)CCCC3 | -8% | i | 21µM* | -1%
CCn1ncc(/C=N\NC(=O)COc2cc(C)cc(C)c2)c1C | u | u | 12µM* | -1%
Cc1cccc(NS(=O)(=O)c2c(C)nc3sccn3c2=O)c1C | x | i | u | x
COc1cc(CSc2nnnn2-c2ccc(C)cc2)cc(OC)c1OC | 0% | 10µM* | 2.1µM* | u
Cc1cccc(/C=C/c2onc(C)c2S(=O)(=O)N2CCC(C(=O)N3CCC(C)CC3)CC2)c1 | 9% | 16µM*! | u | 24%
